Only some compounds are listed: those with a hit (about 19% of all), similar ones and a draw of the others.
Giardia killer – Small Molecules that selectively kill Giardia lamblia: qHTS; hit rate 0.15% among 340,000; activity change, % at 7.66 µM, hits read low; Giardia lamblia trophozoite viability; in the data active means activity change below about -80%; inconclusive means between about -30% and that limit;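 further: parasites exposed to compound for two days anaerobically before the ATP read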
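Compounds were tested on trophozoites seeded at 100 cells/well and held 48 hrs at 37 deg C anaerobically. An ATP-based luminescent kit measured the remaining live cells.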
TDP1 inh – qHTS Assay for Inhibitors of Tyrosyl-DNA Phosphodiesterase (TDP1) | Potency, µM (titrated, usually from 130 µM), inactives show top-dose activity change, negative = inhibition, hits mostly inhibitors | recombinant TDP1, AlphaScreen DNA substrate cleavage | AID 485290, 2010 | hit rate 0.28% among 350,000; further: potency means the concentration at half of the fitted maximal effect; nearly all actives have a fitted effect of over 40% in size
Target sequence (Q9NUW8 whole entry, looked up): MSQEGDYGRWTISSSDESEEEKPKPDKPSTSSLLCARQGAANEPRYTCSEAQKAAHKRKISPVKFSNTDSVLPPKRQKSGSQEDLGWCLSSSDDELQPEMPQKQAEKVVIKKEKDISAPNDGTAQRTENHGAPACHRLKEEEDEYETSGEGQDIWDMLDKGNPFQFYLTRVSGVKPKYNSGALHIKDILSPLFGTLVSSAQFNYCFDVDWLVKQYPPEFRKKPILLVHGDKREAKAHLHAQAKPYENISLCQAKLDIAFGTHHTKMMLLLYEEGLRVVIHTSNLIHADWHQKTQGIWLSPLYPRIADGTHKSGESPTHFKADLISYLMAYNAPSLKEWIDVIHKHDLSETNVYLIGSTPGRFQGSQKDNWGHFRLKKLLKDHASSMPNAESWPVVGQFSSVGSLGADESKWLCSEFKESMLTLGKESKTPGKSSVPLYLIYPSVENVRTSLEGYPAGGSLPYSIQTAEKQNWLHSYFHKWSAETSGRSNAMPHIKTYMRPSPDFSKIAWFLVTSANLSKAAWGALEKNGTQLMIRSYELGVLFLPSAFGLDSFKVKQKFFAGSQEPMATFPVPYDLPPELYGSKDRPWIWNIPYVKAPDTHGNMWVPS
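Steps: enzyme plus compound, 15 min RT; add biotin/phosphotyrosine-FITC oligonucleotide (15 nM final), react 5 min; add donor/acceptor beads (10 ug/ml final), 10 min; read AlphaScreen. Tdp1 at 1 nM final.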
ELG1 DNA repair – qHTS screen for small molecules that inhibit ELG1-dependent DNA repair in human embryonic kidney (HEK293T) cells expressing luciferase-tagged ELG1 | HEK293T ELG1-luciferase reporter, luminescence, 16 h; DNA damage induced by 5-fluorouridine | Potency, µM (highest dose often 46.1 µM), for the others: top-dose activity change, negative = inhibition, most hits filed as inhibitors | hit rate 2.3% among 330,000 | AID 504467, 2011; further: potency means the concentration at half of the fitted maximal effect; nearly all actives have a fitted effect of over 55% in size
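HEK293T cells expressing luciferase-tagged ELG1 (2,000/well) received 5-Fluorouridine plus compound or DMSO for 16 hr at 37 °C. Luciferase was read by ONE-Glo luminescence after 30 min at room temperature.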
IL-1B inflam inh – qHTS for Inhibitors of Inflammasome Signaling: IL-1-beta AlphaLISA Primary Screen; hit rate 4.7% among 360,000; activity change, % at 57.5 µM; THP-1 LPS/ATP IL-1B secretion, AlphaLISA, 16 h; active compounds read low; in the data active means activity change below about -50%; inconclusive means mostly about -30% to -49%
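THP-1 cells pretreated 1 hr with compounds (up to 57.5 uM final), then stimulated with LPS (250 ng/mL final) plus ATP (1.25 mM final); secreted IL-1B measured by AlphaLISA after 16 hr, decreased signal indicating inhibition.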
DT40 TDP1 no CPT – qHTS for Inhibitors of human tyrosyl-DNA phosphodiesterase 1 (TDP1): qHTS in cells in absence of CPT | hit rate 15% among 420,000 | Potency, µM (titrated, usually from 46.2 µM), inactives show at the highest dose activity change, negative = growth inhibition, actives largely listed as inhibitors | DT40 Tdp1-/- hTDP1 cells, no CPT, ATP luminescence, 48 h; further: potency means the concentration at half of the fitted maximal effect; nearly all actives have a fitted effect of over 55% in size
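DT40 Tdp1-/-;hTDP1 cells, no CPT (DMSO vehicle only), 400 cells/well; compounds pin-transferred; ≥48 hr, 37 °C; CellTiter-Glo 30 min RT dark, luminescence read.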
TDP1 cell CPT – qHTS for Inhibitors of human tyrosyl-DNA phosphodiesterase 1 (TDP1): qHTS in cells in presence of CPT. chicken DT40 Tdp1-/-;hTDP1 cells + 20 nM CPT, ATP luminescence, 48 h. Potency, µM (highest dose often 46.2 µM), for the others: at the highest dose activity change, negative = growth inhibition, usual class: inhibitors. hit rate 12% among 420,000. AID 686979, 2013; further: potency means the concentration at half of the fitted maximal effect; nearly all actives have a fitted effect of over 55% in size
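Cell growth measured by CellTiter-Glo luminescence after a minimum 48 h, 37 C compound exposure with 20 nM CPT in Tdp1-knockout DT40 cells stably expressing hTDP1, seeded 400/well; qHTS titration format.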
Numbers without * were called inactive; i = inactive; ? = inconclusive; . = no result shown; ! = not active in a repeat; [ ] = dose if it differs, or a comment. Unless noted, the call rests on the fitted dose curve; in most records, active means well fitted curve in the direction sought with a large enough effect; inconclusive means small, poorly fitted or top-dose-only effect, or another doubt; inactive means no such curve, though single readings can be large; an effect the other way counts as inactive or inconclusive. On the % scale 0 is the no-effect control and ±100 the full control effect.

SMILES	Giardia killer	TDP1 inh	ELG1 DNA repair	IL-1B inflam inh	DT40 TDP1 no CPT	TDP1 cell CPT
N#C/C(=C\c1cccs1)C(=O)N1CCOCC1	4.1	7.5%	-1.3%	-10.2	1.1%	8.4%
COc1ccccc1CNC(=O)C(=O)Nc1ccc(C(=O)N2CCC(C)CC2)cc1	-8.8	.	-12.9%	-13.1	-10.8%	-7.3%
COc1cc2c(cc1OC)C(C)N(C(=O)C1COc3ccccc3O1)CC2 (stereo unspecified)	2.4	3.1%	23.1µM*	-51.1*	25.9µM*	16.4µM*
CC1CN(C(=O)CCC(=O)NCCCN2C(C)CCCC2C)c2ccccc2O1 (stereo unspecified)	-14.8	.	5.3%	-17.8	-13.1%	0.4%
O=C(NCCN1CCOCC1)c1ccc(Cl)c(S(=O)(=O)N2CCOCC2)c1	4.2	3.7%	-4.9%	i	-14.0%	1.0%
Cc1ccc(O)c(CNc2cccc(C)n2)c1	26.4	.	19.1%	-15.0	-6.9%	6.1%
COc1ccc(C(=O)N/C(=C/c2ccccc2F)C(=O)NCCN2CCOCC2)cc1OC	11.0	4.3%	20.7%	-13.9	32.8%	-13.8%
Cc1ccc(CSC2=Nc3ccccc3C3=NC(CC(=O)NCc4cccs4)C(=O)N23)cc1 (stereo unspecified)	.	0.5%	.	.	16.4µM*	16.4µM*
COc1ccc(Oc2ncc3nc(-c4ccc(F)cc4)c(=O)n(CCC#N)c3n2)cc1	.	.	.	.	-17.7%	-6.8%
O=c1c2oc3ccccc3c2n(Cc2ccc(Cl)cc2)c(=O)n1Cc1ccc2c(c1)OCO2	.	0.0%	.	.	-29.6%	-20.4%
COc1ccc(-c2ccnc(-c3ccc(O)cc3)n2)cc1	-2.2	5.0%	?	0.0	1.84µM*	1.64µM*
OCCNc1nc(-c2ccccc2)nc2ccccc12	2.3	2.6%	-4.1%	?	-21.0%	15.3%
Cc1ccc2nc(NC(=O)CSc3cc(C)[nH]c(=O)n3)sc2c1	.	-5.2%	.	.	-1.4%	7.5%
CCCNC(=O)c1cn(CC)c2cc(N3CCN(C)CC3)c(F)cc2c1=O	?	3.9%	0.0%	3.3	-1.7%	-1.9%
Cc1ccccc1CN1Cc2cccc3c2[C@H](C=CC3)CC1=O	.	.	.	.	10µM*	11.2µM*
CC(=O)N1CCCc2cc(S(=O)(=O)N(C)CC(=O)Nc3ccc(Cl)cc3C)ccc21	.	-2.2%	.	.	23.1µM*	23.1µM*
CC1=N/C(=C\c2ccc([N+](=O)[O-])cc2)C(=O)N1c1ccc(Br)c(C)c1	62.0	0.0%	-2.6%	-19.5	5.8µM*	11.6µM*
COc1ccccc1-c1noc(-c2ccc(NC3CCCCC3)c([N+](=O)[O-])c2)n1	.	8.6%	.	.	?	?
COc1ccc2[nH]cc(CCNc3ccnc(-c4ccc(N(C)C)cc4)n3)c2c1	.	.	.	.	0.92µM*	1.03µM*
COc1ccc2c(c1)CCc1c(C(=O)Nc3cc(C)n(Cc4ccc(Cl)cc4)n3)noc1-2	-19.8	7.6%	-1.5%	44.1	?	?
O=Cc1c[nH]c2ccccc12	18.8	-0.5%	.	.	.	.
Cc1cccc(NS(=O)(=O)c2ccc(C(=O)NCC3(N4CCCCC4)CCCCC3)cc2)c1C	-20.3	.	16.3%	-52.6*	14.6µM*	20.6µM*
Cc1nc2ccn(Cc3ccco3)c(=O)c2cc1C(=O)NCc1ccc(Cl)cc1	.	4.5%	.	.	?	?

Screening results (PubChem BioAssay)
